This passage reports activation results from PubChem BioAssay AID1346428 (National Center for Advancing Translational Sciences (NCATS), 2018).

Values joined by “and” are separate entries in the source; they are usually repeats but may differ in a detail not shown here. Identical values can stand only once. Screen size: about 48,000 compounds; about 1,200 (2.5%) were called active. Roughly 2% stayed inconclusive and do not appear here. This is one part of a sample in which actives are shown more often than they occur.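 Rule for the calls: active = activation of at least 60% and not above a set upper limit (about 1 call in 100 departs from these limits); inconclusive = activation of 40% to 60%, or above that upper limit; inactive = activation under 40%.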 A structure can be active in one record and inactive in another.

Probable G-protein coupled receptor 32 (Homo sapiens), sequence (O75388 whole entry, looked up, the tested form may be a part): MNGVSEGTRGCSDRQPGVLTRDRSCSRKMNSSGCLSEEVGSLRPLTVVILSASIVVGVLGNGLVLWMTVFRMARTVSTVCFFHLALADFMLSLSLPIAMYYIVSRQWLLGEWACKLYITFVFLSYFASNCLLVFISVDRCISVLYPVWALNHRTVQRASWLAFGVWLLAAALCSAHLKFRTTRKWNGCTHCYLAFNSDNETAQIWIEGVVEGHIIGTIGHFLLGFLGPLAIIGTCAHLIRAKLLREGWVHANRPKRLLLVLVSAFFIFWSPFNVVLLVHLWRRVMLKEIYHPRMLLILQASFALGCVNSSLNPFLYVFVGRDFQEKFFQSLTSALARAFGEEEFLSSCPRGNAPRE

This test has as its target Probable G-protein coupled receptor 32 (Homo sapiens) (UniProt O75388). In words: qHTS for Agonists of Human Resolvin D1 Receptor DRV1. Particulars: CHO-K1 GPR32 beta-arrestin PathHunter luminescence, 90 min; at 76.9 µM; stronger effect = higher value; zero percent set by DMSO-only wells. A digest of the protocol:
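PathHunter enzyme-fragment complementation, CHO-K1 GPR32 stable line; 2,500 cells/well, overnight attach; cpd 90 min 37 °C 5% CO2; detection reagent 1 h RT; chemiluminescence. DMSO = EC0.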
Take `COc1ccc(-c2nc(CCNC(=O)c3ccc(Br)o3)cs2)cc1`: the activation is 6.04% (inactive).
For the molecule `Cc1ccc(-n2c(=O)c3cccnc3n2CC(=O)Nc2ccccc2C(F)(F)F)cc1C`, the activation was -16.8% (inactive).
For `CCCS(=O)(=O)c1ncc(Cl)c(C(=O)Nc2scc(-c3ccccc3)c2C(=O)OCC)n1` the value was 97.2% (active); for `COc1cccc(NC(=O)C2CCN(c3cc(C)nc4c(-c5ccc(Cl)cc5)c(C)nn34)CC2)c1`, -2.14% (inactive); for `Cc1ccc(-c2cnc(NCc3ccc(C(C)C)cc3)n2C)cc1`, -44.5% (inactive).
For `Cc1ccccc1C(=O)NCc1nc(-c2ccc(Cl)cc2)no1` the value was -2.46% (inactive); for `O=C(CCS(=O)(=O)c1cc(Br)cc2c1N(C(=O)C1CC1)CC2)Nc1ccc(C(F)(F)F)cc1`, -8.56% (inactive); for `CCOc1cccc(NC(=O)CSc2ncc(-c3ccc(Cl)cc3)[nH]2)c1`, -15.1% (inactive).
The same measure for `Cc1ccc2cccc(NC(=O)C(C)Oc3ccc(C)c(C)c3)c2n1` (stereo not given): -2.89% (inactive); for `CC(C)NC(=O)c1nn(-c2ccccc2F)nc1CO`: -8.71% (inactive); for `Cc1cccc(NC(=O)CSc2ncc(-c3ccccc3)[nH]2)c1C`: 93% (active).
For the molecule `CCOC(=O)C1CCCN(CC(=O)Nc2cc(C)c3c(=O)oc4ccccc4c3n2)C1` (stereo not given), the activation is -11.1% (inactive).
With `CCCC(C(=O)OCCN(CC)CC)(c1ccccc1)c1ccccc1`, the activation was 60.2% (active) and -17.3% (inactive).
Turning to `COc1ccc(-c2noc(CSc3nc4ccc(C)cc4[nH]3)n2)cc1`, the activation is 23.5% (inactive).
For `CC(=O)c1ccc(N2CCN(C3C(=O)c4ccccc4N3C(C)=O)CC2)cc1` (stereo not given) the value was -28.3% (inactive).
For `CCc1nn(CCCN2CCN(c3cccc(Cl)c3)CC2)c(=O)n1CCOc1ccccc1` the value was 89.4% (active).
The same measure for `COCCNC(=O)c1ccc2c(c1)N(Cc1cccc(Cl)c1)C(=O)c1ccccc1S2(=O)=O`: -32.3% (inactive).
`COc1cccc(CNc2nccn(-c3ccc(OC)c(OC)c3)c2=O)c1`: the activation was -0.901% (inactive).
For `COc1cccc(C(=O)Nc2nnc(S(=O)(=O)N3CCOCC3)s2)c1` the value was 69.6% (active); for `C=Cc1ccc(Cn2c(C(=O)OC)cc3sc(C)cc32)cc1`, -21.6% (inactive).
For `CCc1nc2c(cnn2-c2ccc(C)cc2)c(=O)n1-c1ccc(C)cc1` the value was -4.43% (inactive); for `CC(C)CC(=O)Nc1nnc(S(=O)(=O)N(C)c2ccc(Cl)cc2)s1`, -5.88% (inactive); for `CC(C)(C)C1CCc2c(sc(NC(=O)c3ccccc3F)c2C(=O)N2CCCCC2)C1` (stereo not given), -35.6% (inactive).
For `CC(C)C(=O)Nc1nc2c(s1)CC(C(C)(C)C)CC2` (stereo not given) the value was 63.2% (active); for `CC(C)Cn1c(=O)c2ccccc2n2c(-c3cccc(Cl)c3)nnc12`, -0.202% (inactive).
On to `CCC1CCCCN1Cc1c(O)ccc2c(=O)c(Oc3ccccc3Cl)c(C(F)(F)F)oc12` (stereo not given), for which the activation was 102% (active).
As for `O=C(Nc1cccc(-c2nc3ccccc3o2)c1)c1cccc(Br)c1`, the activation is -18.9% (inactive).
Regarding `Oc1c(C(c2ccccc2Cl)N2CCOCC2)sc2nc(-c3ccco3)nn12` (stereo not given), the activation is -11.9% (inactive).
For `CCC(Sc1nnc(-c2ccc(OC)cc2)c(-c2ccc(OC)cc2)n1)C(=O)NC1CCCCC1` (stereo not given) the value was -11.5% (inactive); for `O=C(Nc1nnc(S(=O)(=O)N2CCOCC2)s1)c1cccc(Br)c1`, 93.4% (active); for `O=C(Nc1cc(C(F)(F)F)ccc1Cl)c1cc2nc(-c3ccc4c(c3)OCO4)cc(C(F)(F)F)n2n1`, -10.2% (inactive).
The same measure for `Cc1cc(N2CCN(c3cccc(C(F)(F)F)c3)CC2)n2nc(-c3ccccc3)nc2n1`: -14.2% (inactive).
For `COc1cccc(Cn2c(SCc3ccc(C(=O)N4CCCCC4)cc3)nc3ccncc32)c1` the value was 30.7% (inactive); for `CCc1cccc(NC(=O)c2cc(-c3ccccc3)n[nH]2)c1`, -0.275% (inactive); for `CCCC12CN3CC(C)(CN(C1)C3c1ccccc1Cl)C2=O` (stereo not given), -8.25% (inactive).
Consider `COC(=O)c1ccc(NC(=O)CCc2c(C)nc3c(c(C)nn3-c3ccc(C)cc3)c2C)cc1`, for which the activation was -18.2% (inactive).
The same measure for `CCc1ccc(NC(=O)Cn2c(=O)n(CCC(=O)NCc3ccc4c(c3)OCO4)c(=O)c3ccccc32)cc1`: -4.89% (inactive).
For `O=C(CSc1ncc(CO)n1Cc1ccc(Cl)cc1)NCc1ccc(F)cc1` the value was 39.5% (inactive).
The same measure for `Cc1ccccc1CNC(=O)Cn1c(C)c2cnn(-c3ccccc3)c(=O)c2c1C`: -12.3% (inactive).
With `Cc1ccccc1C(=O)N(Cc1ccc(N(C)C)cc1)CC1CCCO1` (stereo not given), the activation was -21.9% (inactive).
As for `Cc1ccc(O)c(NC(=O)CCS(=O)(=O)c2nc(-c3ccc4c(c3)OCO4)cc(C(F)(F)F)n2)c1`, the activation was -25.7% (inactive).
For `CCN(CCCNC(=O)c1cc2cc3cc(OC)ccc3nc2s1)c1ccccc1` the value was -15.5% (inactive).
For `Cc1cccc(NC(=O)C2CCCN2S(=O)(=O)c2cccc3nsnc23)c1C` (stereo not given) the value was 8.79% (inactive).
For `CCCCn1cc(S(=O)(=O)c2ccc(OCC)cc2)c(=O)c2cc(OC)c(OC)cc21` the value was -26% (inactive); for `Cc1nn(Cc2ccc(F)cc2)c(C)c1NC(=O)c1cc(CC(C)C)on1`, 86.4% (active).
With `CC(=O)Nc1ccc(NC(=O)C2CCCN(S(=O)(=O)c3ccc4c(c3)CCCC(=O)N4)C2)cc1` (stereo not given), the activation was 16.8% (inactive).
The same measure for `COc1cccc(-c2cc(C(=O)Nc3ccc(C)cc3)[nH]n2)c1`: 64.6% (active); for `O=C(Nc1nc2c(s1)CCCC2)c1ccccc1F`: -7.97% (inactive); for `CCOC(=O)c1c(NC(=O)/C(C#N)=C/c2ccccc2)sc2c1CCC2`: 13.3% (inactive).
The same measure for `CC(C)(C)OC(=O)N1CCC(c2c(C(=O)Nc3ccc4c(c3)OCO4)cnn2-c2ccccc2)CC1`: 3.59% (inactive); for `O=C(Nc1ccccc1Br)c1cc(CN2CCCC2)on1`: -9.24% (inactive); for `CCCn1ccc2c(OCC(=O)NCc3ccc(F)cc3)cccc2c1=O`: 76.6% (active).
Turning to `Cc1ccc(S(=O)(=O)N2CCCc3cc(NS(=O)(=O)c4cc(C)ccc4C)ccc32)cc1`, the activation is -16.6% (inactive).
For the molecule `Cc1ccc(Oc2c(C(F)(F)F)oc3c(CN4CCCCC4)c(O)ccc3c2=O)cc1`, the activation is -34.2% (inactive).
Regarding `COc1ccc(CC(=O)Nc2ccc(-c3nc4ccccc4s3)c(C)c2)cc1`, the activation is 27.8% (inactive).
The same measure for `COc1cccc(CNC(=O)CCc2nc(-c3ccc(C)cc3)no2)c1`: 92.5% (active); for `O=C(COCc1cc(-c2ccc3c(c2)OCO3)on1)N1CCN(c2cccc(Cl)c2)CC1`: -10.3% (inactive).
For `CCOc1ccc(CCNC(=O)CSc2cc(=O)n(C)c3ccc(Cl)cc23)cc1OCC` the value was -7.71% (inactive); for `Cc1ccc(NC(=O)c2nc(S(=O)(=O)Cc3cccc(C)c3)ncc2Cl)cc1`, -21.8% (inactive).
The same measure for `CCN(CCCNC(=O)CSc1cc(=O)n(C)c2cc(Cl)ccc12)c1cccc(C)c1`: 3.23% (inactive); for `CC(C)Oc1ccc(NC(=O)c2cc3ccccc3o2)cc1`: 63.5% (active); for `Cn1c(=O)sc2cc(NS(=O)(=O)c3ccc(C(C)(C)C)cc3)ccc21`: -13.3% (inactive).
`CCOc1ccc(CCNC(=O)c2csc3c2CCCCC3)cc1`: the activation is 3.74% (inactive).
For `Cc1ccc(C)c(N2CCN(C(=O)Cc3c(C(=O)O)c(C)cn3C)CC2)c1`, the activation is -4.29% (inactive).
For `CCOC(=O)C(Cc1ccccc1)NC(=O)CCc1c(C)nc2c(c(C)nn2-c2ccc(C)c(C)c2)c1C` (stereo not given) the value was -3.74% (inactive); for `COc1ccc(NC(=O)CCCN2C(=O)CCn3nc(-c4cn(C)c5ccccc45)cc32)cc1OC`, 17.2% (inactive).
For `COc1cccc(CNC(=O)CN2C(=O)CCc3cc(S(=O)(=O)N4CCOCC4)ccc32)c1` the value was 0% (inactive); for `CCc1ccccc1NC(=O)N1CCC2(CC1)Oc1ccccc1C(=O)N2Cc1ccccc1F`, -16.7% (inactive); for `Cc1cccc(OCCCC(=O)Nc2sc3c(c2C(N)=O)CCC(C)C3)c1` (stereo not given), 70.3% (active).
For the molecule `CCC(=O)N1CCc2cc(Br)cc(S(=O)(=O)CCC(=O)N3CCN(c4ccc(F)cc4)CC3)c21`, the activation is 1.23% (inactive).
For `CCCCN(CCCC)CCC(O)c1cc2c(Cl)cc(Cl)cc2c2cc(C(F)(F)F)ccc12` (stereo not given) the value was 98.9% (active); for `CCOc1ccc(N(CC)C(=O)c2cc3c(=O)oc4ccccc4c3s2)cc1`, 21.3% (inactive).
The same measure for `COc1ccc(-c2onc(C)c2C)cc1S(=O)(=O)NCCc1ccccc1`: 3.28% (inactive); for `Cc1ccsc1CN(C(=O)c1oc2ccc(Br)cc2c1C)C1CCS(=O)(=O)C1` (stereo not given): -26.5% (inactive).
The same measure for `Cc1ccc(NC(=O)Cn2c(=O)n(-c3ccccc3)c(=O)c3c4c(sc32)CCCC4)cc1`: -1.44% (inactive); for `COc1ccc(N2C(=O)NC(NS(=O)(=O)c3ccc(Cl)cc3)(C(F)(F)F)C2=O)cc1` (stereo not given): -2.22% (inactive); for `Cc1ccc(OCC(=O)Nc2ccc(Cl)c(-c3nc4ccccc4[nH]3)c2)cc1C`: 70.6% (active).
Turning to `Cc1cc(C)cc(OCC(=O)Nc2nc(-c3ccc(F)cc3)ns2)c1`, the activation is 4.54% (inactive).
For `Cc1ccc(C)c(N2CCN(CCCNC(=O)Nc3ccc(Cl)cc3)CC2)c1` the value was 37.2% (inactive); for `Cc1ccccc1NC(=O)Cn1cc(C(=O)c2cccs2)c2ccccc21`, -6.21% (inactive).
